# PLK1 PBD inh: inhibitors of human PLK1 polo-box domain binding; Plk1 PBD binding of FITC phosphopeptide, fluorescence polarization; Potency, µM, without a hit: max response, negative = inhibition, usual class: inhibitors; actives 2.8% (n = 360,000); AID 720504; also: series mostly up to about 57 µM; nearly all actives have a fitted effect of over 65% in size
# Target sequence (P53350 whole entry, looked up, the tested form may be a part): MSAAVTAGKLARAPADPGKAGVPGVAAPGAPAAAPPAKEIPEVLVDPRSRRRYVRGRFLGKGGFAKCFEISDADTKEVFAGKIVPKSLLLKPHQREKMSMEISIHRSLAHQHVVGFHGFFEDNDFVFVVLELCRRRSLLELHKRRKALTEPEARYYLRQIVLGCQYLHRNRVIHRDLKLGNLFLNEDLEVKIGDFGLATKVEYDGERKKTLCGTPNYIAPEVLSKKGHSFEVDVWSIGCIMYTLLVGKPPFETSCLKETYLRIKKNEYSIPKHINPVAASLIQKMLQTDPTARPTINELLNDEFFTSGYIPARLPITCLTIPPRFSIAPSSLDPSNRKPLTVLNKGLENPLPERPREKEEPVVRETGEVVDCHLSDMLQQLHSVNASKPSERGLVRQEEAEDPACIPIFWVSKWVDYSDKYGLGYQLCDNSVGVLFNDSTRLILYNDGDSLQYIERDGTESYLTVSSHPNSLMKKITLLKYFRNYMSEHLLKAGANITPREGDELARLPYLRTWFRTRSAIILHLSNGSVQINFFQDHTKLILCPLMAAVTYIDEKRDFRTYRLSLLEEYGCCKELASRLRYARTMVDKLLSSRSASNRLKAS
# GCN5L2 inh: GCN5L2 (KAT2A) acetyltransferase inhibition | Potency, µM (highest dose often 58.9 µM), for inactives: at the top dose activity change, negative = inhibition, most hits filed as inhibitors | GCN5L2 HAT assay, ThioGlo1 CoA-SH fluorescence | actives 0.21% (n = 390,000)
#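 qHTS, 1536-well. 20nM enzyme, pH 7.5 HEPES/EDTA/Tween-20 buffer; 15 min compound preinc., RT. Start: 75uM H3(1-25), 70uM AcCoA, 50uM ThioGlo1. Read Ex340/Em540 at t=0 (autofluorescence flag) and t=20 min.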
# VDR inh: inhibitors of human vitamin D receptor | VDR-SRC2-3 peptide fluorescence polarization, 2 h | AID 504847 | Potency, µM, for the others: max response, negative = inhibition, usual class: inhibitors | P11473 | actives 0.93% (n = 400,000)
#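 Signal is fluorescence polarization, reporting how far test compounds block the interaction of VDR with the SRC2-3 coregulator peptide after a 2 h room-temperature incubation.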
# ALOX12 inh: ALOX12 (human) lipoxygenase inhibition; Potency, µM (series often up to 108 µM), without a hit: at the highest dose activity change, negative = inhibition, actives largely listed as inhibitors; P18054; actives 1.1% (n = 580,000); purified 12hLO, xylenol orange hydroperoxide absorbance
#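 Hydroperoxide product was detected by ferrous iron/xylenol orange as the 573 to 405 nm absorbance ratio. Arachidonic acid at 40 uM (final) was turned over for 30 min at room temperature by 150 nM human 12hLO, pH 7.0 Hepes buffer, after 15 min compound preincubation.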
# * marks the source's active call; other numbers are inactive results; ? = inconclusive; / = no result given; [ ] = dose if it differs, or a comment. Most compounds without a hit are left out; they make up all but 3% or so of the library. Calls follow the shape of the dose curve; as a rule, active = well fitted curve in the direction sought with a large enough effect; inconclusive = small, poorly fitted or top-dose-only effect, or another doubt; inactive = no such curve, though single readings can be large; an effect the other way counts as inactive or inconclusive. % is scaled to controls: 0 for no effect and ±100 for the full control effect; potency is read from the fitted curve at half-maximal effect.
SMILES,PLK1 PBD inh,GCN5L2 inh,VDR inh,ALOX12 inh
CC(/C=N/O)=N/N=C(C)\C=N\O,/,/,/,8%
Cc1ccc(NC(=O)CCS(=O)(=O)c2ccc(Br)cc2)nc1,12µM*,3%,50µM*,-37%
Cc1cc(O)c2c(c1)C(=O)c1cccc(O)c1C2=O,/,-8%,14µM*,?
COc1cc(CNC(=O)c2ccc3c(c2)N(C)C2CCCN2C3=O)cc(OC)c1 (stereo not given),/,/,/,44%
COc1ccccc1C(=O)Nc1cccc(NC(=O)c2ccccc2C)c1,21µM*,0%,-14%,0%
C=CCn1c(=O)/c(=C/c2ccc(C)o2)s/c1=C(/C#N)C(=O)c1ccccc1,?,-23%,58%,11µM*
Cc1cc(C)c2nc(-c3ccccn3)cc(C(=O)NCc3ccc(S(N)(=O)=O)cc3)c2c1,-2%,-6%,1%,6%
COc1ccc(CC(=O)N2CC(CO)C3(CCNCC3)C2)cc1 (stereo not given),/,/,/,48%
CCOc1ccc(/C=C2\CCC(C3CCCC3)C2=O)cc1 (stereo not given),-1%,1%,2%,-7%
COc1cccc(/C=N/n2c(COc3ccccc3)n[nH]c2=S)c1,24µM*,0%,-15%,-5%
COc1ccccc1[C@@H]1C(c2cccc(Cl)c2)=NN(c2ccccc2)[C@H]1C(=O)N1CCOC1=O,5%,20µM*,2%,/
Cc1ccc(C)c(C(=O)NC2C3CC4CC(C3)CC2C4)c1 (stereo not given),/,/,/,-9%
Cc1ccc(CNC(=O)c2ccc3c(=O)[nH]c4c(C(=O)NCC5CCCO5)sc(=S)n4c3c2)cc1 (stereo not given),?,1%,-16%,?
CCOc1ccc(-c2c(=O)n(OCC)c3ccccc3[n+]2[O-])cc1,?,-7%,-2%,?
COc1ccc(C(=O)N2CCC[C@@]3(CCN(c4ccncc4)C3)C2)cc1,/,7%,14%,1%[57.4 µM]
CCOc1ccc(CN2CCC(C(=O)N3CCN(c4ccccc4F)CC3)CC2)cc1OC,-4%,-24%,-5%,?
CN(C(=O)CCc1ccco1)C1CCCC1,/,/,/,10%
Cc1sc(NC(=S)NC(=O)c2ccccc2)c(C#N)c1C,12µM*,/,-14%,-14%
Cc1ccc(CSc2nc3c(c(=O)[nH]c(=O)n3C)n2CCC(C)C)cc1,-16%,-4%,-12%,-1%
O=C(N/N=C/c1ccc(OC2CSC2)cc1)c1ccccc1,1%,6%,4%,12%
CC1CCN(C(=O)c2ccc(S(=O)(=O)Cc3ccccc3F)c([N+](=O)[O-])c2)CC1,-13%,-2%,1%,-12%
CCCN(CC(=O)Nc1ccccc1OC)C(=O)C1CCCC1,4%,-2%,8%,27%
Cc1cccc(C(=O)Nc2cnc3ccccc3c2)c1C,/,/,/,-3%
Cc1ccc2[nH]c(=O)c(CN(C)C(=O)c3cccs3)cc2c1,30µM*,1%,-12%,9%
S=C(NCc1ccccc1)Nc1ccc(Sc2ccc(Br)cc2)cc1,/,/,/,28µM*
SMILES,PLK1 PBD inh,GCN5L2 inh,VDR inh,ALOX12 inh
CC1(C)CC(=O)C2=C(C1)Nc1ccccc1N(C(=O)C1CC1)C2c1ccco1 (stereo not given),9.5µM*,-15%,-23%,-6%
CCOc1ccc(OCCSc2nc3cc(S(=O)(=O)N(C)C)ccc3o2)cc1,/,/,/,-24%
O=C(O)C1=CC(=C(c2ccc(O)c(C(=O)O)c2)c2ccc(O)c(C(=O)O)c2)C=CC1=O,/,0.32µM*,8.9µM*,/
Cc1ccccc1NC(=S)NC(NC(=O)C(C)(C)C)C(Cl)(Cl)Cl (stereo not given),-1%,-6%,7%,-27%
Cc1cc(=O)[nH]c(SCC(=O)OCc2ccccc2)c1C#N,21µM*,3%,-23%,2%
CC(C)(C)c1coc([C@@H]2COCCN2C2CCCCC2)n1,/,/,/,36%[176 µM]
Cc1ccc(CNC(=S)NNC(=O)C(C)(C)O)cc1,/,/,/,9%
Cn1c(=O)c2c(nc(N3CCCCC3)n2CC(O)COc2ccccc2)n(C)c1=O (stereo not given),-11%,-9%,5%,0%
CC(C)Oc1cccc(C(=O)NC(=S)Nc2ccccc2)c1,-3%,-5%,-12%,22µM*
CC(C)c1noc(CN2CCN(CCOc3ccc(Cl)cc3)CC2)n1,/,/,/,-20%
Cc1cc2cc(C(c3nnnn3Cc3ccco3)N3CCCCC3)c(=O)[nH]c2cc1C (stereo not given),-21%,-1%,0%,?
Cc1c(Cc2ccccc2)sc(NC(=O)Cc2ccccc2)c1C(N)=O,11µM*,/,?,16µM*
O=C1N=C(N2CCCC2)S/C1=C\c1ccccc1,30µM*,-5%,?,34%
Cn1nnnc1SCC(=O)NC(=O)Cc1ccccc1,3µM*,1%,-30%,0%
CCn1c(CNC(=O)COc2ccc(C(C)C)cc2)nnc1SCC(=O)Nc1ccc(F)cc1,2%,-10%,-5%,2%

# Assay outcomes deposited in PubChem BioAssay by National Center for Advancing Translational Sciences (NCATS).
